# Compounds without any hit were thinned out: in the full panel of roughly 83,000, 20% have a hit.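 For each line, cells grew in 96-well plates with the test compound present at a single concentration for 48 hours.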 Values without a mark were called inactive. Calls of active or inactive are those of the source. How the source made its calls: active means growth percent below 10; inactive means the rest.
# Tests used:
# Experiment in all cases: NCI-60 one-dose screen, 48 h (100 = growth as untreated, 0 = no growth, -100 = all killed)
# Conditions in all cases: 10 µM unless noted
# DU-145 prostate = tested on: DU-145 prostate
# K-562 leukemia = tested on: K-562 leukemia
# MALME-3M melanoma = tested on: MALME-3M melanoma
# MDA-MB-231 breast = tested on: MDA-MB-231 breast
# RXF 393 renal = tested on: RXF 393 renal
# SF-268 CNS = tested on: SF-268 CNS
# SF-295 CNS = tested on: SF-295 CNS
# UACC-257 melanoma = tested on: UACC-257 melanoma
# M14 melanoma = tested on: M14 melanoma
# SF-539 CNS = tested on: SF-539 CNS
SMILES,growth (DU-145 prostate),growth (K-562 leukemia),growth (MALME-3M melanoma),growth (MDA-MB-231 breast),growth (RXF 393 renal),growth (SF-268 CNS),growth (SF-295 CNS),growth (UACC-257 melanoma),growth (M14 melanoma),growth (SF-539 CNS)
CC/C=C\C[C@H](O)C/C=C1/C(=O)C=C[C@@H]1C/C=C\CCCC(=O)NC,15%,0.291% (active),-27.9% (active),26.5%,-79.1% (active),27.7%,8.54% (active),-19% (active),6.09% (active),
O=S(=O)(NCCCNc1cc(-c2cn(-c3ccccc3)nc2-c2cccc(O)c2)ccn1)c1ccccc1,53.7%,1.96% (active),37.2%,9.24% (active),36.7%,52.8%,11%,,46.2%,
CC/C=C\C[C@H](F)C/C=C1/C(=O)C=C[C@@H]1C/C=C\CCCC(=O)O,66.3%,10.3%,59.2%,73%,75%,82.3%,96.2%,49.7%,32.1%,
O=C1/C(=C/c2ccc(Cl)cc2Cl)CN(S(=O)(=O)c2ccccc2)C/C1=C\c1ccc(Cl)cc1Cl,9.52% (active),0.787% (active),36.8%,-23.2% (active),-87% (active),4.96% (active),,,20.5%,-54.1% (active)
O=c1c2cccc3c(NC4CCCCC4)ccc(c32)c2nc3ccccc3n12,98.7%,66.9%,96.1%,82.3%,112%,99.5%,,,86.7%,96.2%
c1c2c(cc3c1OCO3)Cc1cc3c(cc1Cc1cc4c(cc1C2)OCO4)OCO3,121%,117%,116%,116%,,111%,95.8%,84.6%,104%,97.9%
CCOC(=O)N1CCN(c2nc(Nc3cc(C)[nH]n3)c3ccccc3n2)CC1,47.5%,17.4%,77.6%,63.7%,,42.6%,36.5%,65.7%,61.6%,46.8%
COc1cc(C2CC(=O)Nc3c2c(C)nn3-c2nc3ccccc3[nH]2)cc(OC)c1OC (configuration not stated),119%,99.7%,106%,91.6%,89.8%,112%,,96.7%,92.3%,
Oc1ccccc1/C=N/Nc1ccc2ccccc2n1,55.6%,17.8%,35.2%,57.3%,,52%,33.5%,62.8%,52.3%,42.1%
CC1(C)OCC2OC3(C(=O)O)OC(C)(C)OC3C2O1 (configuration not stated),104%,95.9%,104%,107%,,101%,97%,90%,111%,108%
O=C(Nc1ccc(F)cc1)Nc1ccc(CCO)cc1,111%,103%,94.3%,114%,,109%,105%,102%,117%,105%
CCCCCCCCCCCCS(=O)CC(C)O (configuration not stated),126%,103%,116%,104%,,139%,100%,94.7%,107%,97.2%
C#Cc1nc(Nc2cc(C)[nH]n2)c2ccccc2n1,-80% (active),2.59% (active),-70.8% (active),-56% (active),,-86% (active),-57.9% (active),-54.9% (active),-23.6% (active),-44.5% (active)
CNC(=S)N/N=C/CSC/C=N/NC(=S)NC,88.5%,15.8%,72%,83.4%,,102%,108%,67.7%,92.5%,105%
CCCCCC(=O)N(CCCC)CCCC,120%,94.8%,96.8%,99.7%,,115%,88.2%,92.1%,104%,97.4%
CC#Cc1nc2ccccc2c(=O)[nH]1,84.7%,37.8%,65.5%,26.7%,,53.7%,87.2%,48.2%,51.9%,35.6%

SMILES,growth (DU-145 prostate),growth (K-562 leukemia),growth (MALME-3M melanoma),growth (MDA-MB-231 breast),growth (RXF 393 renal),growth (SF-268 CNS),growth (SF-295 CNS),growth (UACC-257 melanoma),growth (M14 melanoma),growth (SF-539 CNS)
C=C(CN1CCN(c2cccc(C(F)(F)F)n2)CC1)c1ccc(C(=O)Nc2ccccc2N)cc1,-23.7% (active),3.45% (active),20%,33.5%,-19.5% (active),,8.13% (active),16.6%,18.5%,6.53% (active)
COc1ccc(-c2nc(Nc3cc(C)[nH]n3)c3ccccc3n2)cc1,61%,24.2%,79.9%,65.3%,,37.3%,48.8%,52%,60.4%,15%
Cc1ccc(C2CC3c4ccccc4C2C2CCCCN32)cc1 (configuration not stated),108%,72%,85.6%,109%,,90.1%,78.4%,59.9%,94.5%,91.4%
C(=N\Nc1nnn(Cc2ccccc2)n1)/c1ccccc1,40%,29.3%,24.7%,98.2%,,46.2%,31.2%,43.9%,42%,41%
NC(CC(=O)O)C(=O)OCc1ccccc1 (configuration not stated),109%,106%,81.1%,105%,,100%,93.3%,89.2%,104%,93.4%
CC(=O)OCC(=O)C1CCC=CC1OC(C)=O (configuration not stated),103%,98.9%,74.2%,109%,,106%,94.8%,92.6%,96.9%,103%
CN1CCCCC1CCN1c2ccccc2Sc2ccc(Cl)cc21 (configuration not stated),67%,7.99% (active),83.2%,65.9%,,65.8%,76.6%,67.4%,45.2%,90.9%
Cc1noc(C)c1-c1cc(O)cc(C(O)c2ccccc2)c1 (configuration not stated),87.5%,42.1%,60%,62.4%,,71.5%,42.5%,40.4%,56%,62.5%
Cl/C(=N\Nc1ccccc1)c1ccccc1,101%,89.5%,86.4%,89.7%,,92.8%,87.7%,75.2%,106%,103%
Cc1cc(Nc2nc(N3CCNCC3)nc3ccccc23)n[nH]1,119%,81.5%,80.4%,103%,,90.6%,88%,87.1%,92.5%,79.4%
CN1CCCCC1CCN1c2ccccc2Sc2ccc(Br)cc21 (configuration not stated),77.9%,2.32% (active),78.4%,67.6%,,66.3%,59.6%,70.7%,49.1%,95.9%
CCC(C)[C@@H]1NC(=O)[C@@H]2CCCN2C(=O)[C@H](Cc2ccccc2)NC(=O)[C@@H]2CCCN2C(=O)[C@H](Cc2ccccc2)NC(=O)[C@@H]2CCCN2C(=O)[C@H](Cc2ccccc2)NC1=O (some centres not stated),118%,91.5%,126%,104%,111%,119%,,,105%,109%
Nc1cc2nc3ccccc3sc-2cc1=O,21.5%,28.5%,-7% (active),59.2%,,78.1%,65.9%,50.8%,81.2%,98%
Nc1ccc(N2CCOCC2)cc1,118%,102%,86.5%,96.1%,108%,107%,,107%,94.1%,
CCCCNc1ccc2c3c1cccc3c(=O)n1c3ccccc3nc21,99.4%,78.8%,89.3%,79.8%,104%,101%,,,93.1%,103%
